Data published in PubChem BioAssay AID1159506 (National Center for Advancing Translational Sciences (NCATS), 2015).
Whole data set: some 59,000 sequences, median the read-out near -0.00055, cut for the lowest 2% near -2. This excerpt belongs to a sample that is enriched for the lowest values.

Assay: Identification of proteins required for the processing of the EWS-FLI1 nascent transcript;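 also: robust z of luciferase light less the median z of siRNAs with the same seed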
Details: TC32 Ewing sarcoma NR0B1-luc vs CMV-luc (EWS-FLI1 target promoter against control promoter), 48 h; screened at 20 nM (by protocol)
Method: Ewing sarcoma (ES) cells depend on the EWS-FLI1 fusion transcription factor for cell survival. Using an assay of EWS-FLI1 activity and genome-wide siRNA screening we have identified proteins required for the processing of the EWS-FLI1 nascent transcript. Parallel genome-wide siRNA-mediated RNAi screens were conducted in Ewing sarcoma TC32 cell lines expressing a luciferase (luc) reporter protein driven by either the promoter of the EWS-FLI1 target gene NR0B1 (TC32-NR0B1-luc) or the CMV promoter (TC32-CMV-luc). Luciferase activity was assessed 48 hours post siRNA-transfection.
Twenty microl of serum-free media containing Lipofectamine RNAiMax (0.05 microl) was added to wells containing siRNA (0.8 pmol). Lipid and siRNA were allowed to complex for 45 min at ambient temperature before addition of 600 cells in RPMI-1640, 20% FBS to yield final transfection mixtures containing 20 nM siRNA in RPMI-1640, 10% FBS. Luciferase expression was measured using OneGlo (Promega, Madison, WI). The genome-wide screening campaign was conducted using Ambion's human genome library version 4.1 (Ambion, Austin TX). This library targets approximately 21000 human genes, three siRNAs per gene. Each siRNA is arrayed in an individual well of a 384-well plate. Parallel transfections were conducted in TC32-NR0B1-luc and TC32-CMV-luc cell lines and luciferase expression (OneGlo, Promega) was assayed 48 h later on a PerkinElmer Envision 2104 Multilabel plate reader (PerkinElmer, Waltham, MA). Qiagen's AllStars Negative control was incorporated on all screening plates for normalization (16 wells per plate). Qiagen, Germantown, MDsiGL4 was incorporated as a positive transfection control (16 wells per plate) on all plates. […] The raw luciferase data for the NR0B1- and CMV-luc screens were normalized and z-score-MAD transformed using standard methods (Chung et al., 2008). The miRNA-like seed sequence of every siRNA was determined and the median z-score for all siRNA sequences with the same seed sequence was calculated. This z-score was subtracted from the z-score associated with each siRNA with that seed sequence to generate a seed-adjusted z-score value (Z) that was used when the results for the three siRNAs corresponding to each gene were compared (Marine et al., 2012)
For AUAGACAACUUUGAGGUCC against AP1S1, the seed-corrected z-score was -0.000301.
With UUAGGCUCUUUGUAUGUCC against ELOVL4 the seed-corrected z-score was 0.198.
In the case of UUUAGUUCCAGUGCCUUAG against CCDC151, the seed-corrected z-score was 0.491.
Work on UACGGUAUGACUUUCGUUG against RPL23 yielded a seed-corrected z-score of -2.37.
Work on UCUUCGGUCAUGAAUGAGG against TAT yielded a seed-corrected z-score of -0.586.
With UUCAGCACAGAGAAAUUCG against SHISA2 the seed-corrected z-score was 1.31.
UGCUAGACAAUUCCACUUC against SLX4 showed a seed-corrected z-score of -1.39.
With UGCAUGAUGAGUGAGGUGC against CYP26B1 the seed-corrected z-score was -0.927.
For AAACUGAGAAACAUCAAGG against ZNF433, the seed-corrected z-score was -1.01.
Sequence AAGGAUAUUAAGAAGAAUC against ARMCX1 has a seed-corrected z-score of 0.793.
AGGGUUGACAUGGAACUGC against FITM1 showed a seed-corrected z-score of 0.313.
In the case of UCCUCCCUAACAAAUAGGC against NUDT16, the seed-corrected z-score was -0.295.
UAAUUAAUAUCGUCCAGAG against C6orf120 showed a seed-corrected z-score of -0.208.
Sequence UAAAGGUCAAGCAGUCAGU against PVRL4 has a seed-corrected z-score of 0.651.
Sequence UUGUUUAUGAGCAAGGUGG against RPL41 has a seed-corrected z-score of -0.22.
In the case of UGAGAAUUAUGAUCACUGC against SLC7A1, the seed-corrected z-score was -0.0797.
UUCUUAACAUAGGGCAUGG against RRM2B showed a seed-corrected z-score of -0.284.
UUUCAUAAUUGUCUCACUG against MTHFD2 gave a seed-corrected z-score of 0.341.
Work on AAAGUAUCGGUAUUUGUCU against NDUFB9 yielded a seed-corrected z-score of 0.025.
AAUCUCAUGAGUUGCAACC against MMP26 gave a seed-corrected z-score of -0.158.
Sequence AAUGUGGUGAAUACCUCGC against TXLNA has a seed-corrected z-score of 0.621.
Work on UUGGAGCAAAAUACAGUGG against NQO1 yielded a seed-corrected z-score of 0.331.
With AUCUGGUUUACGGUUAUUC against MEF2C the seed-corrected z-score was -2.53.
UCAGGUGCAAUUGGGAGCU against TCEB1P3 gave a seed-corrected z-score of -2.71.
In the case of UCCUUUUCCACGACCAUCG against CCR2, the seed-corrected z-score was -1.29.
AUCUGCUUAAUCUUUACAC against OR51F2 showed a seed-corrected z-score of -2.93.
For UUAUCUGGAAUGAACAAUG against PHF3, the seed-corrected z-score was -0.486.
UGUAGAGAUGCGGUGGUCC against BIRC5 showed a seed-corrected z-score of -2.18.
AAAACGAUCAAAAUCUGUC against RPL14 gave a seed-corrected z-score of -2.5.
Work on AGGAGACUCAGCUUGAUCC against SPATA45 yielded a seed-corrected z-score of -2.01.
For AAAGUCUCCAGUACGAUGU against MROH3P, the seed-corrected z-score was 1.9.
Sequence UGAUCUACCUGCUUGUGCC against USP17L9P has a seed-corrected z-score of -0.147.
Work on UUGGGAUUAACACUUGUGA against LINC00851 yielded a seed-corrected z-score of -2.42.
For UCUGUUCGAUCAUCCGUGC against ACP6, the seed-corrected z-score was -0.281.
AAUAGAACAAGGACAGGAC against SAYSD1 gave a seed-corrected z-score of -1.61.
UUUGUUUCUACCAUUCCCA against PPIL1 showed a seed-corrected z-score of -2.34.
UAGAAGAUAGGUGAAGUGA against DNAJC22 showed a seed-corrected z-score of 0.192.
Sequence UUCGCAUUUGUAUUCGACC against GNB4 has a seed-corrected z-score of 0.0257.
For UAAAGGGUUGUGGGAAAUG against LRRC30, the seed-corrected z-score was -1.26.
For UUCACGACGAUGAUUCCCU against DYNLRB1, the seed-corrected z-score was -0.1.
For UUCGUAUUCAACUGACUGC against TCP11L1, the seed-corrected z-score was 1.06.
With AUAAAUGGUGGUUUAAGGU against METTL2B the seed-corrected z-score was -0.343.
Sequence UUCCGGUCAUAAUUCAGCC against PPFIA4 has a seed-corrected z-score of -0.228.
Work on AUAGCUGUGAGACAUCAGG against PRCD yielded a seed-corrected z-score of -2.08.
With AAAUCAACCAAUUAAAGUC against LOC403323 the seed-corrected z-score was 1.01.
Sequence UAGUUUAACCUUGUCAUCC against CASC4 has a seed-corrected z-score of -0.368.
For UUACUGAGGAAGUUUCUUU against CD99L2, the seed-corrected z-score was -0.781.
Sequence UUUUGAUUAACUCGAGGAG against TSSK1B has a seed-corrected z-score of 0.323.
In the case of UUCUGGUUUGUUUUCAGGC against BAG3, the seed-corrected z-score was -2.98.
For UCUGUGUAGCUCGGACACC against OR7E24, the seed-corrected z-score was -0.966.
With AGGCUGAUGACUCCUAUCC against SSTR3 the seed-corrected z-score was 0.317.
Sequence AAAUCGAUGAGAAACCUGC against KAT6A has a seed-corrected z-score of 0.325.
For UGGGAGCAAAGCAUAGUCG against PNMA3, the seed-corrected z-score was -1.88.
UCCCUAACAAAGCAUGUAC against ISL1 gave a seed-corrected z-score of -0.138.
For AUAGGGUAUAGCUCCAGUC against CIART, the seed-corrected z-score was 1.2.
Work on UCAUGUAUUGCUGGGUGGG against LETMD1 yielded a seed-corrected z-score of -2.04.
Sequence AAAGUUUAAGCAACCGUCG against RPS23P8 has a seed-corrected z-score of 1.69.
UAGGUAAGGACGGAAACGC against ZPBP2 showed a seed-corrected z-score of 0.591.
In the case of AAUGUAUCAAGUAUGUCGG against C16orf62, the seed-corrected z-score was -2.25.
In the case of AUAGGUACUGCACUGCAGG against GPS2, the seed-corrected z-score was -0.377.
Sequence UGAUCUCCAAUCACAUGCC against ARFGEF2 has a seed-corrected z-score of -0.117.
In the case of UCAUAAGUCAGGGUAUGCC against MPTX1, the seed-corrected z-score was -3.31.
UAUUGUCCAAAUGCUCAGG against SALL1 showed a seed-corrected z-score of -0.159.
For UCUUGAUAAGAGACCAGCU against PRR3, the seed-corrected z-score was 0.373.
UUCUUUAAGUCAAAGUUUC against FEZF2 gave a seed-corrected z-score of -1.32.
For UCUGUCUUCCCAUAGGAUG against LOC440040, the seed-corrected z-score was -2.05.
With AAUACUCUCAGUUCGAAUG against TXNDC15 the seed-corrected z-score was 0.939.
UGCUGUAAAGUUUUAGUCC against SLC35A5 gave a seed-corrected z-score of -0.426.
For UUAACCGAUAUAUCCAUGG against LRRTM4, the seed-corrected z-score was 0.0172.
With UCCUGCUUCCGGAAUAUCU against PNMA2 the seed-corrected z-score was -2.12.
In the case of CAGCCAUCUAGGAUGAGCC against RPL10P8, the seed-corrected z-score was -0.668.
With UUCCUUGACAAGCAUAACC against CARNMT1 the seed-corrected z-score was -0.155.
Work on UGCUGUAUAAUAUCCUUGC against GALNT3 yielded a seed-corrected z-score of 0.503.
UGGUUGAUCAAUGCGAUAG against C11orf54 showed a seed-corrected z-score of -0.331.
With UUGGGUAUUGUUCUUGACU against SNRPD2 the seed-corrected z-score was -2.58.
For UAUGUCGUCUUGGAGAUCG against SNRNP27, the seed-corrected z-score was -0.0915.
UAACCGACUGGGUAGAGCG against EMC4 showed a seed-corrected z-score of 0.348.
Sequence AAUCUUCUUGUCCUGACUC against PHPT1 has a seed-corrected z-score of -0.987.
For UUACUGACGACAUCAUUCC against PRPF40A, the seed-corrected z-score was -0.273.
For UGAUGUACUCCACUGAUGC against TFEC, the seed-corrected z-score was -0.552.
For UUAUCUGCUUUAGAUUUGC against PYROXD1, the seed-corrected z-score was -0.293.
With AUCUGGACCACUAUUUCUU against RSPH9 the seed-corrected z-score was 0.909.
For UGAAGUAAUGGUGAGAGGG against CRYAB, the seed-corrected z-score was 0.664.
With AAAGAUACAUCUGCCUUCC against CMPK1 the seed-corrected z-score was -0.0168.
Sequence UUAUCUAUACAAAGCAGAC against KLRC3 has a seed-corrected z-score of -0.377.
